Several values for one entry are separate records, joined by “and”; a condition that tells them apart may be missing. Equal values may be shown once. Some compounds were tested as several samples or in several runs, with calls that do not always agree. Activity calls are given as the source filed them. How the source made its calls: active means hit-call score of the fitted dose curve at least 0.9, where 1 is the maximum; inactive means score below 0.9.
What was measured:
[1] = ATG_GLI_CIS: Attagene CIS-FACTORIAL HepG2 Assay for human Zinc Finger Protein GLI1 (AID 2282945); details: HepG2, Attagene cis-factorial reporter mRNA, GLI element; actives raise or lower the signal
In short: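 Bidirectional curve fits relative to DMSO, using reporter mRNA levels from RT-PCR plus capillary electrophoresis. Cells were HepG2 transiently carrying cis-regulated reporter constructs, harvested 24 h after dosing.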

[2] = target: Bile acid receptor (Homo sapiens) (UniProt Q96RI1); assay: ATG_IR1_CIS: Attagene CIS-FACTORIAL HepG2 Assay for human Nuclear Receptor Subfamily 1 Group H Member 4 (NR1H4), IR1 submotif (AID 2282946); details: IR1 reporter transcription, actives raise or lower the signal
In short: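 HepG2 cells transiently transfected with multiplexed cis-element reporter units read endogenous transcription factor activity. After 24 h compound exposure, reporter mRNA was quantified by RT-PCR, fluorescent labelling, HpaI digestion and capillary electrophoresis; bidirectional fitting versus DMSO baseline.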

[3] = ATG_GRE_CIS: Attagene CIS-FACTORIAL HepG2 Assay for human Glucocorticoid Response Elements (GRE) (AID 2282947); details: HepG2 GRE cis-reporter, Attagene multiplex mRNA; actives raise or lower the signal
In short: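 Multiplexed cis-reporter mRNA induction, HepG2, 24 h post-dose. RT-PCR, FAM-labelled, HpaI-digested amplicons by CE. Bidirectional fit vs DMSO.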

[4] = ATG_ISRE_CIS: Attagene CIS-FACTORIAL HepG2 Assay for human Interferon Regulatory Factor 1 (IRF1) binding to an Interferon-Stimulated Response Element (ISRE) (AID 2282948); details: HepG2 ISRE cis-reporter (Attagene), mRNA transcription readout; actives raise or lower the signal
In short: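 Signal reflects induction or loss of ISRE-linked reporter mRNA in transiently transfected HepG2 cells after a 24 h treatment, detected by fluorescent RT-PCR fragments on capillary electrophoresis and normalised to DMSO.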

[5] = ATG_M_32_CIS: Attagene CIS-FACTORIAL HepG2 Assay for M32 Transcription Factor (Internal Marker) (AID 2282949); details: HepG2 Attagene cis-factorial M32 reporter, mRNA; actives raise or lower the signal;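 further: background control marker of the multiplexed CIS panel rather than a real target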
In short: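 Using DMSO as baseline, bidirectional curve fits were applied to reporter mRNA signals. These came from transiently transfected HepG2 cells exposed for 24 h, with RNA analysed by RT-PCR, FAM primer extension, HpaI digestion and CE.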

[6] = ATG_M_06_CIS: Attagene CIS-FACTORIAL HepG2 Assay for M06 Transcription Factor (Internal Marker) (AID 2282950); details: HepG2 Attagene CIS-FACTORIAL M06 internal marker reporter; actives raise or lower the signal
In short: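 Cells (HepG2, transiently carrying cis-driven reporter units) receive chemical for 24 h before RNA isolation. Reporter cDNA is PCR-amplified, FAM-labelled by primer extension, HpaI-digested and sized on a capillary analyser.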

[7] = target: Hypoxia-inducible factor 1-alpha (Homo sapiens) (UniProt Q16665); assay: ATG_HIF1a_CIS: Attagene CIS-FACTORIAL HepG2 Assay for human Hypoxia Inducible Factor 1 (HIF1A) (AID 2282951); details: HepG2 Attagene cis-factorial HIF1a reporter transcription; actives raise or lower the signal
In short: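 RT-PCR/capillary electrophoresis fluorescence readout of reporter transcripts from endogenous-TF-driven cis elements in transfected HepG2 cells, 24 h exposure; activity fitted in both directions against DMSO controls.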

[8] = target: Hepatocyte nuclear factor 6 (Homo sapiens) (UniProt Q9UBC0); assay: ATG_HNF6_CIS: Attagene CIS-FACTORIAL HepG2 Assay for human Hepatocyte Nuclear Factor 6 (HNF6) (AID 2282952); details: HepG2 Attagene cis-factorial HNF6 reporter transcription; actives raise or lower the signal
In short: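 First, HepG2 cells were transfected with the multiplexed cis reporter library and dosed with chemical for 24 h. Next, RNA was reverse-transcribed, PCR-amplified and fluorescently labelled. Finally, HpaI-digested fragments were read by capillary electrophoresis.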

[9] = target: Heat shock factor protein 1 (Homo sapiens) (UniProt Q00613); assay: ATG_HSE_CIS: Attagene CIS-FACTORIAL HepG2 Assay for human Heat Shock Transcription Factor 1 (HSE) (AID 2282953); details: HepG2 HSE cis-reporter, Attagene RNA transcription; actives raise or lower the signal
In short: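 Liver-derived HepG2 cells carry transiently introduced multiple reporter units governed by cis promoters. Reporter RNA measured 24 h post-dose through reverse transcription, PCR amplification, fluorescent labelling and capillary electrophoresis, normalised to DMSO.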

[10] = ATG_MRE_CIS: Attagene CIS-FACTORIAL HepG2 Assay for human Metal Responsive Element (MRE) (AID 2282954); details: HepG2 MRE cis-reporter transcription, Attagene multiplex; actives raise or lower the signal
In short: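 Multiplexed cis-reporter assay in human HepG2 liver cells, 24 h incubation with test chemical. Reporter transcripts measured by RT-PCR and capillary electrophoresis; values from bidirectional curve fitting versus DMSO.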

[11] = ATG_PBREM_CIS: Attagene CIS-FACTORIAL HepG2 Assay for human Phenobarbital-responsive Enhancer Module (PBREM) (AID 2282955); details: HepG2 PBREM cis-reporter, Attagene multiplexed transcription; actives raise or lower the signal
In short: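 Reporter mRNA read by RT-PCR, 6-FAM primer extension, HpaI digestion and capillary electrophoresis. Transfected HepG2 cells, 24 h compound exposure. Gain or loss of signal fitted bidirectionally relative to DMSO baseline.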

[12] = ATG_PXRE_CIS: Attagene CIS-FACTORIAL HepG2 Assay for human Pregnane X Receptor Element (PXRE) (AID 2282957); details: HepG2 Attagene CIS-FACTORIAL PXRE reporter, mRNA; actives raise or lower the signal
In short: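 After a 24 h chemical incubation, total RNA from transfected HepG2 cells was reverse-transcribed and reporter cDNA amplified, FAM-labeled, HpaI-digested and sized by capillary electrophoresis. DMSO served as baseline for bidirectional curve fitting.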

[13] = ATG_PPRE_CIS: Attagene CIS-FACTORIAL HepG2 Assay for human Peroxisome Proliferator-activated Response Element (PPRE) (AID 2282958); details: HepG2 PPRE cis-element reporter, Attagene transcription factor profiling; actives raise or lower the signal
In short: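 Read-out: fluorescent reporter mRNA fragments resolved by capillary electrophoresis after RT-PCR. HepG2 cells carried transiently transfected PPRE-driven cis reporter constructs and were dosed for 24 h; gain or loss of signal fitted relative to DMSO.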

[14] = ATG_RORE_CIS: Attagene CIS-FACTORIAL HepG2 Assay for human RAR-related Orphan Receptor Element (RORE) (AID 2282959); details: HepG2 Attagene cis-factorial RORE reporter, mRNA; actives raise or lower the signal
In short: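 Readout: fluorescent reporter mRNA by RT-PCR plus capillary electrophoresis, 24 h after dosing transfected HepG2 cells. Endogenous transcription factor activity on a cis promoter element is measured. Gain or loss of signal fitted against DMSO.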

[15] = ATG_Sox_CIS: Attagene CIS-FACTORIAL HepG2 Assay for human SRY-box transcription factor (SOX) (AID 2282960); details: HepG2 Attagene cis-factorial SOX reporter, mRNA; actives raise or lower the signal
In short: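 Read-out: fluorescent RT-PCR products of SOX1-linked reporter transcripts resolved by capillary electrophoresis, fitted bidirectionally against DMSO. Transiently transfected HepG2 cells, 24 h after chemical exposure, endogenous transcription factor activity.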

[16] = target: Transcription factor Sp1 (Homo sapiens) (UniProt P08047); assay: ATG_Sp1_CIS: Attagene CIS-FACTORIAL HepG2 Assay for human Specificity Protein 1 (Sp1) (AID 2282961); details: HepG2 Sp1 cis-reporter transcription, actives raise or lower the signal
In short: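 Read-out: fluorescence of 6-FAM-labeled, HpaI-digested RT-PCR products separated by capillary electrophoresis. HepG2 cells carried transfected cis-element reporter units and were exposed to chemicals for 24 h; gain or loss of signal fitted relative to DMSO.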

[17] = ATG_SREBP_CIS: Attagene CIS-FACTORIAL HepG2 Assay for human Sterol Regulatory Element Binding (SREBP) (AID 2282962); details: HepG2 Attagene cis-factorial SREBP reporter, mRNA; actives raise or lower the signal
In short: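 Values derive from bidirectional curve fitting with DMSO as baseline. The underlying measurement is reporter mRNA from cis-element-regulated units in transiently transfected HepG2, quantified by RT-PCR and capillary electrophoresis after 24 h exposure.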

[18] = target: Signal transducer and activator of transcription 3 (Homo sapiens) (UniProt P40763); assay: ATG_STAT3_CIS: Attagene CIS-FACTORIAL HepG2 Assay for human Signal Transducer and Activator of Transcription 3 (STAT3) (AID 2282963); details: HepG2, Attagene cis-factorial STAT3 reporter transcription; actives raise or lower the signal
In short: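 Cis-factorial format: endogenous transcription factors in HepG2 drive transfected reporter units. After 24 h treatment, reporter RNA was reverse-transcribed, amplified, FAM-labelled and HpaI-digested before CE analysis; activity scored in both directions against DMSO.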

[19] = target: Paired box protein Pax-6 (Homo sapiens) (UniProt P26367); assay: ATG_Pax6_CIS: Attagene CIS-FACTORIAL HepG2 Assay for human Paired Box 6 (PAX6) (AID 2282956); details: HepG2 CIS-FACTORIAL PAX6 reporter transcription, RNA readout; actives raise or lower the signal
In short: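 Values derive from bidirectional curve fitting of reporter mRNA signal relative to DMSO. HepG2 cells bearing transfected cis-regulated MRTUs were exposed for 24 h; transcripts were read by RT-PCR and capillary electrophoresis.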

[20] = ATG_TA_CIS: Attagene CIS-FACTORIAL HepG2 Assay for human TA Basal Promoter (AID 2282964); details: HepG2 Attagene CIS-factorial TA basal promoter reporter; actives raise or lower the signal
In short: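 Background internal-marker endpoint from a 52-component HepG2 cis-reporter panel. Cells treated 24 h; reporter transcripts quantified via RT-PCR and CE fluorescence against DMSO baseline.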

Measured: AC50

Sequence of Signal transducer and activator of transcription 3 (Homo sapiens) (P40763 whole entry, looked up): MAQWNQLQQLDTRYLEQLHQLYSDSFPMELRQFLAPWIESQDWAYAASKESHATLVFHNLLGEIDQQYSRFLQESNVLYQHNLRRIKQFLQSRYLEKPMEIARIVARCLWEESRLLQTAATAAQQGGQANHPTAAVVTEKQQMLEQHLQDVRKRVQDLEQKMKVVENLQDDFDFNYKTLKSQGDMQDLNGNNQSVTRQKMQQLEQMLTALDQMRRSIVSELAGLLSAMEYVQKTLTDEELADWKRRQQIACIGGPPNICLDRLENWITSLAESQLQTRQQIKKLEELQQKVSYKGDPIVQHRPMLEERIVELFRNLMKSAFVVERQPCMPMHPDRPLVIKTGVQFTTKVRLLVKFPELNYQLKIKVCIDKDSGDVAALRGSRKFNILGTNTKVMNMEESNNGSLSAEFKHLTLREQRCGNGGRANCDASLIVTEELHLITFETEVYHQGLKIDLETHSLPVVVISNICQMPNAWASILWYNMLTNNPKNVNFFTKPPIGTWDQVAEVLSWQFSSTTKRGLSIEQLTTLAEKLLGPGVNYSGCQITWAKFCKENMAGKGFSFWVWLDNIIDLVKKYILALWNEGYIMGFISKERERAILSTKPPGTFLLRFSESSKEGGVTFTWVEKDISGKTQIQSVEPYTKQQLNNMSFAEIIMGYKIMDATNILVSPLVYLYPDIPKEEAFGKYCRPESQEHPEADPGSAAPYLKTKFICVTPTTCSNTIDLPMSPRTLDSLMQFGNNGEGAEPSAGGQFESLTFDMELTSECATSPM
Sequence of Heat shock factor protein 1 (Homo sapiens) (Q00613 whole entry, looked up): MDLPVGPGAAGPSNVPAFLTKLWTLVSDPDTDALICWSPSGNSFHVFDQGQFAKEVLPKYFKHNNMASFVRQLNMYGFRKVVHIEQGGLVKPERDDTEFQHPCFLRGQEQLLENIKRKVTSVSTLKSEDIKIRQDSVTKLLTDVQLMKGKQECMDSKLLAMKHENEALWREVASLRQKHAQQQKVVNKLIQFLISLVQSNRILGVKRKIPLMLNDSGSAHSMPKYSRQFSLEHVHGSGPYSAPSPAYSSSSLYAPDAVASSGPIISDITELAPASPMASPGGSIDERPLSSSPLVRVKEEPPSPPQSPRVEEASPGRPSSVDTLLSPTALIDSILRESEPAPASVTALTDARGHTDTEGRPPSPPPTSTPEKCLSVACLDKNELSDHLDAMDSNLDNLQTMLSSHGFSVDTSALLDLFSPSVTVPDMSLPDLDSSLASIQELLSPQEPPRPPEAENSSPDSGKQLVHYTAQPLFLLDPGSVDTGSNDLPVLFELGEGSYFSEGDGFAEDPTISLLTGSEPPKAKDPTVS
Sequence of Hypoxia-inducible factor 1-alpha (Homo sapiens) (Q16665 whole entry, looked up): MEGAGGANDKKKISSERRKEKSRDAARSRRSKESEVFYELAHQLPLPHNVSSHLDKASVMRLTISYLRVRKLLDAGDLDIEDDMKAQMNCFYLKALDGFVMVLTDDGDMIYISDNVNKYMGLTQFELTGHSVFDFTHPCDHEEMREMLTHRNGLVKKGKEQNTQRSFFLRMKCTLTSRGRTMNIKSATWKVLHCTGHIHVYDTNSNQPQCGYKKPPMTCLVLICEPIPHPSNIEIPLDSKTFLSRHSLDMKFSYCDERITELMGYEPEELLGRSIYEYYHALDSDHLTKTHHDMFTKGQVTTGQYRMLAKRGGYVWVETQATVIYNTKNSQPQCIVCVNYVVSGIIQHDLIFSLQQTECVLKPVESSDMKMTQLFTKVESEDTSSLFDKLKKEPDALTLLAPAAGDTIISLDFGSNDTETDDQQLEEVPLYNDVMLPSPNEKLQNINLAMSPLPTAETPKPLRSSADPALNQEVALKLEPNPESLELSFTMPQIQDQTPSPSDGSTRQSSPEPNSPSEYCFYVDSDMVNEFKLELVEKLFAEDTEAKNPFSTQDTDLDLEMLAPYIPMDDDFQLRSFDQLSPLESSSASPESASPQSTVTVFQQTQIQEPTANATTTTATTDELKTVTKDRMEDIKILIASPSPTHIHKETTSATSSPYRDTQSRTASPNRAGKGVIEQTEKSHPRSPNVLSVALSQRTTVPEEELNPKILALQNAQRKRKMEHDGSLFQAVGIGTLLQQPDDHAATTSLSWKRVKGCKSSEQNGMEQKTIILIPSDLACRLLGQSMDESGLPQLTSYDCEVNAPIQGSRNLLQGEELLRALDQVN
Sequence of Transcription factor Sp1 (Homo sapiens) (P08047 whole entry, looked up): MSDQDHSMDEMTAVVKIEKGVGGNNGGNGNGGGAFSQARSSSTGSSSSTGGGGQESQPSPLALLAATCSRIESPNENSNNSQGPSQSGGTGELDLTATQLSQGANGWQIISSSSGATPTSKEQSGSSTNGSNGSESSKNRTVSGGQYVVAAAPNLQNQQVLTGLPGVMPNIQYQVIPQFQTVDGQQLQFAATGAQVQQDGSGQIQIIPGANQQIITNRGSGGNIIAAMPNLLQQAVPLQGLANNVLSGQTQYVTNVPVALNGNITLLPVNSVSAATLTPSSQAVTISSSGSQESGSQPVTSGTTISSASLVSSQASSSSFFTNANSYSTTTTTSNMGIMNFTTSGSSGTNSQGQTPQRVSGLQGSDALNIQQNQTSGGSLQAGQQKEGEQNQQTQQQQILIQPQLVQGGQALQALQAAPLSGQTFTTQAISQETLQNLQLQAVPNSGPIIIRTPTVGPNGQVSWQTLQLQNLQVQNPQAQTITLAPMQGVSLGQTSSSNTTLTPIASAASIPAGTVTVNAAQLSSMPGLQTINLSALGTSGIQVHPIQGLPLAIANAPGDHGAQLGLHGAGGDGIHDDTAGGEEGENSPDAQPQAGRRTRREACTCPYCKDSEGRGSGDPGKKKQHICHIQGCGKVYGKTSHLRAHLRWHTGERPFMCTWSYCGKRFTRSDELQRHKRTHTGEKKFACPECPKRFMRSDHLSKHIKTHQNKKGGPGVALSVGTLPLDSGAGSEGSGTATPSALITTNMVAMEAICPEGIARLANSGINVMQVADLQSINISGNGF
Sequence of Paired box protein Pax-6 (Homo sapiens) (P26367 whole entry, looked up): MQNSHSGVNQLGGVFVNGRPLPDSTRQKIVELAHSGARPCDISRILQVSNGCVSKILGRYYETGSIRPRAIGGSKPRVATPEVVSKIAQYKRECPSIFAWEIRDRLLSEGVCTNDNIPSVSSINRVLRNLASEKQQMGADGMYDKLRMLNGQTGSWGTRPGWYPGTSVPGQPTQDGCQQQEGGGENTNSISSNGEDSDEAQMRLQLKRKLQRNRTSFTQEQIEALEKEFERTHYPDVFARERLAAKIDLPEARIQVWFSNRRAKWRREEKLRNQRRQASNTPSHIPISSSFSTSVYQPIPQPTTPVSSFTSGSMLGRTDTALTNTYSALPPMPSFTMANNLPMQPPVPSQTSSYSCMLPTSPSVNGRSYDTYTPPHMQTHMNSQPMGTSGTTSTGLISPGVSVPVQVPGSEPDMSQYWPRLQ
Sequence of Bile acid receptor (Homo sapiens) (Q96RI1 whole entry, looked up): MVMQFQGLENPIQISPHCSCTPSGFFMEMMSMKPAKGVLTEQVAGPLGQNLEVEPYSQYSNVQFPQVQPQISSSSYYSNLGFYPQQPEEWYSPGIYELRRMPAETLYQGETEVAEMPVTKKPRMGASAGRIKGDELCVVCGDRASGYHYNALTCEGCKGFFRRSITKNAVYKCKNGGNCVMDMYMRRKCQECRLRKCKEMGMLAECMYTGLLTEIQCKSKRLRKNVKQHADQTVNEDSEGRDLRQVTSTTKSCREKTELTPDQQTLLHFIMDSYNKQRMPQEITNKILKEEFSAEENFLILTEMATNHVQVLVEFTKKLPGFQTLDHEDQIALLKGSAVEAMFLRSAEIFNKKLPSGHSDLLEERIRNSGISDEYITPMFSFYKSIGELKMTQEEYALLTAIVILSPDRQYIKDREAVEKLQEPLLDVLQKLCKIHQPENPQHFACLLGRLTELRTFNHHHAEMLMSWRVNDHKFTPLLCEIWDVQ
Sequence of Hepatocyte nuclear factor 6 (Homo sapiens) (Q9UBC0 whole entry, looked up, the tested form may be a part): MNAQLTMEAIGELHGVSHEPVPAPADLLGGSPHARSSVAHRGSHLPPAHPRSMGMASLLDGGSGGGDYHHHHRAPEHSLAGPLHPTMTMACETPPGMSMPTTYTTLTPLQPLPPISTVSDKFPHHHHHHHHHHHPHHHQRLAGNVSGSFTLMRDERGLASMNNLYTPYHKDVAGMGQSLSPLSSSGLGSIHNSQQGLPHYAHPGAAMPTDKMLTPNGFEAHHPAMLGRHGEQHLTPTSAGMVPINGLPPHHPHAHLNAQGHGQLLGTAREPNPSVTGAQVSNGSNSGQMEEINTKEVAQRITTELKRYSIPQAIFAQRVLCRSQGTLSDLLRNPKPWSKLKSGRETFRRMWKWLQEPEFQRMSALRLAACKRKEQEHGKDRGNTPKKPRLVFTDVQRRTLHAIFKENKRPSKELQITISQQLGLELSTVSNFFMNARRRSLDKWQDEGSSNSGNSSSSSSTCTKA

CC(=O)C1C(=O)C=C(C)OC1=O (stereo unspecified)
not listed: [19] | [20]
inactive: all other assays above

O=C1OCc2ccccc21
not listed: [9]
inactive: all other assays above

O=C(c1ccc(OCCN2CCCCC2)cc1)c1c(-c2ccc(O)cc2)sc2cc(O)ccc12
inactive: [1] | [3] | [4] | [5] | [6] | [8] | [9] | [10] | [19] | [12] | [13] | [14] | [15] | [16] | [17] | [18]
active: [1] 11.1 µM and 15.2 µM | [3] 20.2 µM | [4] 11.1 µM and 17 µM and 14.8 µM | [8] 11.1 µM and 21.4 µM | [9] 17.2 µM and 17.7 µM and 19.8 µM | [10] 15.8 µM [middle of 4 runs] | [19] 11.1 µM [middle of 4 runs] | [12] 2.79 µM [middle of 4 runs] | [14] 11.1 µM and 15.6 µM | [15] 13 µM and 18 µM | [16] 11.1 µM and 16.7 µM | [17] 6.38 µM and 2.85 µM and 2.92 µM

CC(C)CCOC(=O)CC(C)C
not listed: [11]
inactive: all other assays above

CC(C)C(=O)OCC=Cc1ccccc1
active: [12] 16.4 µM
inactive: all other assays above

CCC(C)(C)c1cc(O)c(C(C)(C)CC)cc1O
active: [1] 6.82 µM | [2] 24.2 µM | [3] 24.8 µM | [4] 20.2 µM | [7] 10.7 µM | [8] 30 µM | [9] 49.3 µM | [19] 68.9 µM | [15] 100 µM | [16] 4.19 µM | [17] 4.61 µM
inactive: [5] | [6] | [11] | [12] | [13] | [14] | [18] | [20]

C=CCOC(=O)/C=C\C(=O)OCC=C
active: [4] 19.7 µM | [7] 18.6 µM | [8] 28 µM | [9] 164 µM | [10] 39.5 µM | [12] 20.1 µM | [14] 11.3 µM | [15] 27.6 µM
not listed: [19]
inactive: all other assays above

CCCCCC1CCC(=O)O1 (stereo unspecified)
not listed: [11] | [12] | [17]
inactive: all other assays above

CC(C)(C)c1cc(CCC(=O)OCCSCCOC(=O)CCc2cc(C(C)(C)C)c(O)c(C(C)(C)C)c2)cc(C(C)(C)C)c1O
inactive: all assays above

CC(C)OB(OC(C)C)OC(C)C
not listed: [13] | [20]
inactive: all other assays above

C=CC(=O)OCC(CO)(COC(=O)C=C)COC(=O)C=C
active: [2] 26 µM | [4] 7.12 µM | [5] 122 µM | [9] 161 µM | [10] 5.67 µM | [13] 117 µM | [20] 100 µM
not listed: [11] | [12] | [19]
inactive: all other assays above

CCCc1ccc(O)cc1
not listed: [11]
inactive: all other assays above

C#C[C@]1(O)CC[C@H]2[C@@H]3CCc4cc(O)ccc4[C@H]3CC[C@@]21C
active: [1] 98.4 µM and 72.2 µM and 62.4 µM | [3] 159 µM | [5] 161 µM | [7] 49 µM and 67.4 µM | [8] 58.1 µM and 100 µM | [9] 59.2 µM [middle of 4 runs] | [14] 67.3 µM and 60.7 µM and 26.4 µM | [15] 130 µM and 54.9 µM | [16] 169 µM and 44.8 µM | [18] 68 µM and 155 µM
inactive: [1] | [3] | [5] | [6] | [7] | [8] | [9] | [19] | [13] | [14] | [15] | [16] | [18]

Source: PubChem BioAssay (EPA / NIEHS)
